Most compounds without a hit are left out; they make up all but 6.1% or so of the library.
D1 agonist = Allosteric Agonists of the Human D1 Dopamine Receptor: qHTS | D(1A) dopamine receptor (Homo sapiens), P21728 | hit rate 1% among 360,000 | HEK293 T-REx D1 cells, calcium flux, agonist mode | activation, % at 2 µM; in the data active = activation above about 30%
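Inducible HEK293 T-REx D1 cells, force-coupled to calcium signalling, were plated at 4000 cells/well with tetracycline and held overnight at 30 C. After no-wash calcium dye loading, compound-evoked calcium rise over 180 s flagged agonists.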
D1 antagonist = Antagonist of Human D 1 Dopamine Receptor: qHTS. activity change, negative = inhibition, % at 10 µM. AID 504652, 2011. hit rate 3.2% among 360,000. HEK293 TREx D1 cells, calcium flux, dopamine EC80; stronger effect = lower value; in the data active = activity change below about -30%
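Tetracycline-induced HEK293 Trex D1 cells, force-coupled to calcium, dye-loaded; compounds added and read 180 s, then EC80 dopamine added and calcium flux tracked kinetically another 180 s.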
DRD3 antagonist = qHTS of D3 Dopamine Receptor Antagonist: qHTS; D(3) dopamine receptor (Homo sapiens), P35462; D3R cells, DiscoveRx beta-arrestin luminescence, antagonist mode; stronger effect = lower value; max response, negative = inhibition, %; hit rate 2.5% among 360,000; in the data active = max response below about -50%; inconclusive = no clear call, values can overlap the other calls
Target sequence (P35462 whole entry, looked up): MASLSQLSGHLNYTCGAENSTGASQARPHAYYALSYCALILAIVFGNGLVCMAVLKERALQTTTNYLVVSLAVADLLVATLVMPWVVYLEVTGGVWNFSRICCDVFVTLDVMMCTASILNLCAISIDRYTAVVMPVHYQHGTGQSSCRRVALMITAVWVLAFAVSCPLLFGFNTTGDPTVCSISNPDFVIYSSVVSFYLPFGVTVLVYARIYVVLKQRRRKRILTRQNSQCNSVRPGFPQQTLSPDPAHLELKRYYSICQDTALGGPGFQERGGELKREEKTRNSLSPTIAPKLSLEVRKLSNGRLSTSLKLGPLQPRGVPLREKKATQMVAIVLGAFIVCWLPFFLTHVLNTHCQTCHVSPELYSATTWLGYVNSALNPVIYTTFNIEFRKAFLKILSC
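Cells expressing the human receptor were seeded at 1500 cells/well, incubated overnight at 37 degrees C in 5% CO2, then exposed to library compounds with dopamine controls for 90 minutes at 37 degrees C before luminescent detection.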
D1 potentiator = Potentiators of Human D1 Dopamine Receptor: qHTS; D(1A) dopamine receptor (Homo sapiens), P21728; HEK293 TREx D1 cells, calcium flux, dopamine EC20 potentiation; potentiation, % at 10 µM; hit rate 0.036% among 360,000; AID 504651, 2011; in the data active = potentiation above about 30%
D3 ag = qHTS of D3 Dopamine Receptor Agonist: qHTS | D3R DiscoveRx beta-arrestin cells, luminescence, 90 min | max activation, % | AID 652048, 2013 | D(3) dopamine receptor (Homo sapiens), P35462 | hit rate 0.58% among 410,000; in the data active = max activation above about 30%
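Cells at 1500/well, incubated overnight, then treated with pinned compounds (dopamine as control) for 90 min at 37 degrees C. DiscoveRx reagent added for 30 - 60 minutes at room temperature; luminescence read.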
Large screens that a line does not name were inactive.

Cc1cccc(C(=O)N2CCN(c3ccc([N+](=O)[O-])c(N4CCOCC4)c3)CC2)c1	D1 antagonist -45, DRD3 antagonist inconclusive
Cc1cccc(-n2c(SCC(=O)Nc3ccc(C)c(C)c3)nc3n[nH]c(C)c3c2=N)c1	none (no result: DRD3 antagonist)
CCN(CC)CCNC(=O)c1cc(Cl)c(N)cc1OC	DRD3 antagonist -116.6
Cc1ccc(-c2cn3c(n2)sc2cc(C(=O)NCc4cccs4)ccc23)cc1	none (no result: DRD3 antagonist)
Cc1noc(C)c1-c1ccc2ncnc(NCc3cccc(-c4ccccc4)c3)c2c1	D1 antagonist -34 (no result: DRD3 antagonist, D3 ag)
COc1ccc(CCNC(=O)c2ccc3c(c2)N(Cc2c(F)cccc2Cl)C(=O)CS3)cc1OC	none (no result: DRD3 antagonist)
CC1=C(C(=O)N2CCCCC2)C(c2cccc(Cl)c2)n2c(nc3ccccc32)N1 (stereo unspecified)	none (no result: DRD3 antagonist)
Cc1ccc(-c2cc(-c3ccc(F)cc3)nc(N)c2C#N)o1	D1 antagonist -59.5
CCN(CC)CCN(C(=O)c1ccc2c(c1)CCCC2)c1nc2ccc(C)cc2s1	DRD3 antagonist -51
Cc1ccc(Sc2cc(C(=O)NCCCN(C)C)c3ccccc3n2)cc1	D1 agonist 34
Cc1ccccc1N=C1SCC(=O)N1Cc1ccccc1	none
O=C(Oc1ccc(F)cc1)c1nc(SCc2ccc(F)cc2)ncc1Cl	none (no result: DRD3 antagonist)
FC1(F)C(F)(F)C(F)(F)C2(F)C(F)(F)C(F)(F)C(F)(F)C(F)(F)C2(F)C1(F)F (stereo unspecified)	none (no result: D1 agonist, D1 antagonist, DRD3 antagonist, D1 potentiator)
OCCC1CN(Cc2cccc(C(F)(F)F)c2)CCN1Cc1ccccc1 (stereo unspecified)	DRD3 antagonist -71.9
CCn1c(SCC(N)=O)nc2sc3c(c2c1=O)CCN(C)C3	none
Cc1cc(=O)n(CC(=O)NCc2ccc(OC(C)C)cc2)c2c1c(C)nn2-c1cccc(F)c1	none (no result: DRD3 antagonist)
CC(C)c1ccc(OCc2ccc(C(=O)N3CCCC3)o2)cc1	D1 agonist 70, D1 antagonist -34 (no result: D1 potentiator)
CCOc1cccc(NC(=O)C2CC(=O)N(C)C(=Nc3ccc(F)cc3)S2)c1 (stereo unspecified)	none (no result: DRD3 antagonist)
Cc1cc2c(cc1C)N(CC(=O)N1CCCC1)C(=O)CC(c1ccccc1)=N2	DRD3 antagonist -75
CCC(C)NC(=O)C1CCN(C(=O)c2ccc(-n3ccc4ccccc43)s2)CC1 (stereo unspecified)	none (no result: DRD3 antagonist)
CCC1Oc2ccc(C)cc2N(CC(=O)NCc2ccc(F)cc2)C1=O (stereo unspecified)	none (no result: DRD3 antagonist)
Cc1c(O)c2c3c(cccc3c1O)C(=O)N(c1ccccc1)C2=O	D1 agonist 53
CCOc1ccccc1CNC(=O)CCn1cccn1	none (no result: DRD3 antagonist)
CCCC(=O)N1CCN(c2ccc(NC(=O)c3ccc(Br)o3)cc2)CC1	D1 antagonist -43.0
COC(=O)c1c(-c2ccc(Cl)cc2)noc1N1CCN(c2ccc(F)cc2)CC1	D3 ag 64 (no result: DRD3 antagonist)
CCOC(=O)c1cc(-c2ccc(F)cc2)n(CCC(=O)Nc2cc(OC)cc(OC)c2)c1C	none (no result: DRD3 antagonist)
COc1ccccc1C(=O)NCCn1cc(SCC(=O)Nc2ccccc2F)c2ccccc21	none (no result: DRD3 antagonist)
Cc1ccc(NC(=O)Nc2ccno2)cc1	D1 antagonist -37
Fc1ccc(-n2cc(CNCCc3ccccn3)c(-c3ccccc3Cl)n2)cc1	D1 agonist 34, DRD3 antagonist -86
COc1ccc(-c2nc(SCCOc3cc(C)ccc3C(C)C)n3[nH]c(=O)cc3n2)cc1	none (no result: DRD3 antagonist)
COc1cc2c(cc1OC)C1O[C@](c3ccsc3)(C2)Oc2c1c(=O)oc1ccc(F)cc21	none (no result: DRD3 antagonist, D3 ag)
COc1ccccc1NS(=O)(=O)c1cc(NC(=O)c2cccs2)ccc1N1CCOCC1	D1 antagonist -30.1
N#Cc1ccc(Sc2ccccn2)c([N+](=O)[O-])c1	D1 antagonist -59.9
O=C(O)c1ccc(/C=C2/SC(=S)N(Cc3ccccc3)C2=O)cc1	D1 potentiator 30
CCOc1cc(CN2CCN(c3cccc(C(F)(F)F)c3)CC2)ccc1O	DRD3 antagonist -85.6
Cc1ccc(Cn2c(C(C)Nc3nc(-c4ccc(Cl)c([N+](=O)[O-])c4)cs3)nc3cc(C(F)(F)F)ccc32)cc1 (stereo unspecified)	none (no result: D1 agonist, D1 antagonist, D1 potentiator)
CCOc1ccc(-n2cc(-c3ccccc3)c3c(N4CCC(C)CC4)ncnc32)cc1	none (no result: DRD3 antagonist)
COc1ccc(C(=O)N/N=C/c2sc3ccccc3c2O)cc1	DRD3 antagonist -51.2
COc1ccc(NS(=O)(=O)c2cc(NC(=O)c3ccccn3)ccc2OC)cc1Br	DRD3 antagonist -51 (no result: D1 agonist, D1 antagonist, D1 potentiator)
O=C(Nc1ccc(F)c(Cl)c1)C1CC(=O)N(Cc2ccccc2)C1 (stereo unspecified)	none (no result: D1 agonist, D1 antagonist, D1 potentiator)
CCc1ccc(C(=O)/C=C2\Sc3ccccc3NC2=O)cc1	DRD3 antagonist -147
C=CCSc1ncc(CO)n1Cc1ccccc1	D1 antagonist -50.2
Clc1ccc(-c2noc3ncnc(NCCc4ccccc4)c23)cc1	none (no result: DRD3 antagonist)
COc1ccc([C@H]2CC(=O)C=C(c3ccc4ccccc4c3)C2)cc1OC	D3 ag 41.8
CC1(C)CC(=O)c2cc(C(=O)Nc3ccccc3Cl)c(=O)n(-c3ccc(Cl)cc3)c2C1	none (no result: DRD3 antagonist)
COc1ccc(OC)c(NC(=O)CCc2c(C)nc3c(c(C)nn3C(C)(C)C)c2C)c1	D1 antagonist -41.6 (no result: DRD3 antagonist)
O=C(/C=C/c1ccc(Cl)cc1Cl)Nc1ccc(CN2CCOCC2)cc1	D1 antagonist -38.2
COc1ccc2[nH]cc(C(O)CN3CCN(c4ccccc4F)CC3)c2c1 (stereo unspecified)	D1 antagonist -62, DRD3 antagonist -63
CCc1cccc(C)c1NC(=O)c1cc(S(=O)(=O)N2CCOCC2)cn1C	none (no result: DRD3 antagonist)
O=C(Cn1c(=O)c2cccn2c2ccc(F)cc21)NCCCN1CCN(c2ccccc2F)CC1	DRD3 antagonist -92.3
O=C(c1cc(-c2ccc(Cl)c(Cl)c2)on1)N1CCN(c2ccccc2)CC1	D1 antagonist -31.1
N#Cc1ccc(NC(=O)CN2CCN(c3ccccn3)CC2)cc1	D3 ag 48.7
Cc1ccc(NC(=O)c2ccc(C)c(S(=O)(=O)N3CCCCCC3)c2)cc1	none (no result: DRD3 antagonist)
COc1ccc(NC(=O)NCCN2CCc3ccccc3C2)cc1	DRD3 antagonist -83.1
COc1ccc(-c2c(C#N)c(SCC(=O)Nc3ccc(C)c(C)c3)nc(C)c2C(=O)Nc2ccccc2)cc1OC	none (no result: DRD3 antagonist)
COc1cc(C2C=C(C(=O)O)Nc3ncnn32)ccc1O (stereo unspecified)	none (no result: DRD3 antagonist)
CC1CCN(C(=O)c2cc(S(=O)(=O)N3CCCCC3)c[nH]2)CC1	D1 antagonist -33
CC(=O)c1ccc(N2CCN(S(=O)(=O)c3ccc4ccccc4c3)CC2)cc1	D1 antagonist -35
CCOc1ccc(NC(=O)Cc2c(O)c3ccccc3[nH]c2=O)cc1	DRD3 antagonist -63
NC(=S)Nc1cc2ccccc2c2ccccc12	DRD3 antagonist -64
CN1C(=O)/C(=C2/C=Cc3ccccc3N2CCCS(=O)(=O)O)SC1=S	DRD3 antagonist -125
Cc1cccc(-c2nc(CSc3nncn4c3cc3oc(C)cc34)c(C)o2)c1	none (no result: DRD3 antagonist)
COc1ccc(-c2cc(-c3ccc4c(c3)NC(=O)CO4)nc3c2COc2ccc(F)cc2-3)cc1	none (no result: DRD3 antagonist)
O=C(Oc1ccc(N2C(=O)CCC2=O)cc1)c1ccccc1Cl	none
CCCOc1ccc(CCC(=O)N/N=C/c2ccco2)cc1	none
O=C(NC(=S)Nc1ccccc1N1CCOCC1)c1sc2ccccc2c1Cl	none
CCN1/C(=C\C=C2\C(=O)N(C)C(=S)N2C)Sc2ccccc21	none
CCn1c(-c2ccsc2)nc2c1c(=O)[nH]c(=O)n2Cc1ccccc1	D1 antagonist -52
